# PMC7862700, “An all-to-all approach to the identification of sequence-specific readers for epigenetic DNA modifications on cytosine”
# Assays:
# Assay in all cases: DAPPL (digital affinity profiling via proximity ligation, sequencing); 10 mM Tris-HCl pH 7.5, 50 mM NaCl, 1 mM DTT, 4% glycerol, room temperature, 30 min; GST-TFs on glutathione beads, 16-mer random dsDNA library, 0.1% formaldehyde crosslink after washing; high values mean tight binding
# [1] = target: T1, FLI1 (Homo sapiens, UniProt Q01543 1-452); settings: protein: recombinant; tags: N-terminal GST; dsDNA, one strand shown
# T1 sequence: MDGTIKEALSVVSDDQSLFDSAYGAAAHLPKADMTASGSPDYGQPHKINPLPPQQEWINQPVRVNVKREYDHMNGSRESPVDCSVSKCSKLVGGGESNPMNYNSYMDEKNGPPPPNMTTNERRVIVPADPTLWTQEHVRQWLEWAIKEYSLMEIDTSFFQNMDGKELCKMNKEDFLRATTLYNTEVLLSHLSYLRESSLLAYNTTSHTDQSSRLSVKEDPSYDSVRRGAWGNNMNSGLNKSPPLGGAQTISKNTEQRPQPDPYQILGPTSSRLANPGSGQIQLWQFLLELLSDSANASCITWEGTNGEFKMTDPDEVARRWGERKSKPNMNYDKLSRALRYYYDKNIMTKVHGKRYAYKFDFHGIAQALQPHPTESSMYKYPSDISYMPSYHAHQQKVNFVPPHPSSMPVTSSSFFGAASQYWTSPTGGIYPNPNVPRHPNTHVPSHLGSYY
# Procedure, shortened: (§1)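 Pools of DNA-barcoded human transcription factors, expressed in yeast as GST fusions on glutathione beads and combined with a tag-only sample, were incubated with 200 nmole of a 16-mer random double-stranded DNA library. Incubation took 30 min at room temperature in Tris/NaCl/DTT/glycerol buffer and was followed by washing, 0.1% formaldehyde crosslinking, proximity ligation (BsaI/T4 ligase, 1 h, 37 °C), PCR amplification and sequencing on an Illumina NextSeq500. Binding signal is the ratio of a hexamer's read frequency for a factor to its frequency for the tag-only sample.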
# [2] = target: T2, ELK1 (Homo sapiens, UniProt P19419 1-428); settings: protein: recombinant; tags: N-terminal GST; dsDNA, one strand shown
# T2 sequence: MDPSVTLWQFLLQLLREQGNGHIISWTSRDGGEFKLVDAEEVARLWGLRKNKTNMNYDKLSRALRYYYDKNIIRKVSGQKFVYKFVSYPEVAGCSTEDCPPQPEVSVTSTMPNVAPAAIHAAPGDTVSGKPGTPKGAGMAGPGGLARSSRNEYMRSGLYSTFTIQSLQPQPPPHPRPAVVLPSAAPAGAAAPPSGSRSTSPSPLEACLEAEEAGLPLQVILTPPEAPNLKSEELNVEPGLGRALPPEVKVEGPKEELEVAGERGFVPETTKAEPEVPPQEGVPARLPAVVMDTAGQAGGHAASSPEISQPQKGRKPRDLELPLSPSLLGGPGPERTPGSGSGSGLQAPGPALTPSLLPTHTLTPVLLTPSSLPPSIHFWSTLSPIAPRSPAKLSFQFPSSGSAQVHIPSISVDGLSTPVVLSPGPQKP
# Procedure, shortened: as §1
# [3] = target: T3, GABPA (Homo sapiens, UniProt Q06546 1-454); settings: protein: recombinant; tags: N-terminal GST; dsDNA, one strand shown
# T3 sequence: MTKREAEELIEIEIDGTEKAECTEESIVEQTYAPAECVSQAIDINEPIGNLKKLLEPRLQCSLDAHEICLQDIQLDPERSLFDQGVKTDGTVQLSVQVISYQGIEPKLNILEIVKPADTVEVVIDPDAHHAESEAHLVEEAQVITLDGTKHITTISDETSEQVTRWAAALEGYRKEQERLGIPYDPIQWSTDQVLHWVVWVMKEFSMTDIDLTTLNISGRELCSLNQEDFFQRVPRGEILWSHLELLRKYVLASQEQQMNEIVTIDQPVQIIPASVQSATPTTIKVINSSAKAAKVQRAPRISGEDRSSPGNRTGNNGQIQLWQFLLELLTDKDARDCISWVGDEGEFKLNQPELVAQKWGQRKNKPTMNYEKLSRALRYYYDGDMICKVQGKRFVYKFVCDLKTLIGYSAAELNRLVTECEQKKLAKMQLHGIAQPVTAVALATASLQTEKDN
# Procedure, shortened: as §1
# [4] = target: T4, ERG (Homo sapiens, UniProt P11308 1-479); settings: protein: recombinant; tags: N-terminal GST; dsDNA, one strand shown
# T4 sequence: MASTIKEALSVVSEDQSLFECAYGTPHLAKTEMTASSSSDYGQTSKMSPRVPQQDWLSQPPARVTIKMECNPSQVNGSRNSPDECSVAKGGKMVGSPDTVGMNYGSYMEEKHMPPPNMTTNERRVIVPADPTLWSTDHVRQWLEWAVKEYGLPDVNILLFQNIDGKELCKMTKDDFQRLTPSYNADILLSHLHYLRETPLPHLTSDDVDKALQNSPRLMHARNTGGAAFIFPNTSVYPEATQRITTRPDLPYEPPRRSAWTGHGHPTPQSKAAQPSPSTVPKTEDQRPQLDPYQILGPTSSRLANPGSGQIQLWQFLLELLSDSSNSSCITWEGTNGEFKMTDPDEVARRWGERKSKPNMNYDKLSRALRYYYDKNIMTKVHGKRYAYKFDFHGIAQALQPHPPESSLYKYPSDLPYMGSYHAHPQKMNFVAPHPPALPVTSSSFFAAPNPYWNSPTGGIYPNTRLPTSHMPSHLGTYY
# Procedure, shortened: as §1
# [5] = target: ELF1 (Homo sapiens, UniProt P32519 1-619); settings: protein: recombinant; tags: N-terminal GST; dsDNA, one strand shown
# Sequence of ELF1 (P32519 whole entry): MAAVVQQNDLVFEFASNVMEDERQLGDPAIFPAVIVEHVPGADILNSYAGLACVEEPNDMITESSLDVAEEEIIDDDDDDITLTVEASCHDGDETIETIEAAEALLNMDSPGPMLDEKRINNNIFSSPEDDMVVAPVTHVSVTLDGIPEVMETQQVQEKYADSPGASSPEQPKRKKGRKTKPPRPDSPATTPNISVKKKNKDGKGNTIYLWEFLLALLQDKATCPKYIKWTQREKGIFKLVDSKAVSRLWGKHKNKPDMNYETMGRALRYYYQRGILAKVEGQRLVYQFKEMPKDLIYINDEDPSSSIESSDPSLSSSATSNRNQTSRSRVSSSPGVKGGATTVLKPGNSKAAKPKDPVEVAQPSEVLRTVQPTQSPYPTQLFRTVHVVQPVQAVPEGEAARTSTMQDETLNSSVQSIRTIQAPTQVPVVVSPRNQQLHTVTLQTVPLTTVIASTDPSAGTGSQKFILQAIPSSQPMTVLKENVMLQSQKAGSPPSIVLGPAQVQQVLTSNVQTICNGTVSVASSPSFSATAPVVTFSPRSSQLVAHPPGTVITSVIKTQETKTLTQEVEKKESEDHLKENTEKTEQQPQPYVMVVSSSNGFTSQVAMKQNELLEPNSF
# Procedure, shortened: as §1
# [6] = target: T5, EHF (Homo sapiens, UniProt Q9NZC4 1-300); settings: protein: recombinant; tags: N-terminal GST; dsDNA, one strand shown
# T5 sequence: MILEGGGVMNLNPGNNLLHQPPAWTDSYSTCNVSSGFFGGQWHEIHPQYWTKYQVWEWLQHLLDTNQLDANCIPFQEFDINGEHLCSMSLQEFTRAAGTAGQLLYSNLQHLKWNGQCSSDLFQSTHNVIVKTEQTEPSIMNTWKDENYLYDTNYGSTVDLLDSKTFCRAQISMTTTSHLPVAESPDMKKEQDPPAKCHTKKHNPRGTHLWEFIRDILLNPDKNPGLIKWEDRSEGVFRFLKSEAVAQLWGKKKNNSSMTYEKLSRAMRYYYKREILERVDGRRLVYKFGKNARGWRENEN
# Procedure, shortened: as §1
# [7] = target: SPI1 (Homo sapiens, UniProt P17947 1-270); settings: protein: recombinant; tags: N-terminal GST; dsDNA, one strand shown
# Procedure, shortened: as §1
# [8] = target: SPIB (Homo sapiens, UniProt Q01892 1-262); settings: protein: recombinant; tags: N-terminal GST; dsDNA, one strand shown
# Sequence of SPIB (Q01892 whole entry): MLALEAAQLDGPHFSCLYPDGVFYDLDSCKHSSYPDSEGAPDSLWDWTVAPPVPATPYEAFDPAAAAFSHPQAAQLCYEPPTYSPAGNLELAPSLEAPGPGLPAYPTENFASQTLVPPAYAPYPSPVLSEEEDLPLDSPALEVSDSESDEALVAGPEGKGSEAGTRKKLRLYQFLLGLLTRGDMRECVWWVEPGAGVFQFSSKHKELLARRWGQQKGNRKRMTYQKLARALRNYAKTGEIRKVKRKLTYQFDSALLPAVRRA
# Procedure, shortened: as §1
# [9] = target: T6, ELK3 (Homo sapiens, UniProt P41970 1-407); settings: protein: recombinant; tags: N-terminal GST; dsDNA, one strand shown
# T6 sequence: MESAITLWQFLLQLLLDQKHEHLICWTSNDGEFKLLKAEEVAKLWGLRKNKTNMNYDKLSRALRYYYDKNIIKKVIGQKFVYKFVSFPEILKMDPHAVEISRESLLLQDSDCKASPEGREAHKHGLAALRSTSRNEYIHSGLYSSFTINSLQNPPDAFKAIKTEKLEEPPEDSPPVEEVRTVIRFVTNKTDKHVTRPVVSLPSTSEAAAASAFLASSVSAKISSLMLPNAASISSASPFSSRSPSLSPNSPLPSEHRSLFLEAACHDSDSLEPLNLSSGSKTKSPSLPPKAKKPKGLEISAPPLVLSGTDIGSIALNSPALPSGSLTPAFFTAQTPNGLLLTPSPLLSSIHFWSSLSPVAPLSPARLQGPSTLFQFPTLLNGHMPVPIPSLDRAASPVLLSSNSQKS
# Procedure, shortened: as §1
# [10] = target: T7, FEV (Homo sapiens, UniProt Q99581 1-238); settings: protein: recombinant; tags: N-terminal GST; dsDNA, one strand shown
# T7 sequence: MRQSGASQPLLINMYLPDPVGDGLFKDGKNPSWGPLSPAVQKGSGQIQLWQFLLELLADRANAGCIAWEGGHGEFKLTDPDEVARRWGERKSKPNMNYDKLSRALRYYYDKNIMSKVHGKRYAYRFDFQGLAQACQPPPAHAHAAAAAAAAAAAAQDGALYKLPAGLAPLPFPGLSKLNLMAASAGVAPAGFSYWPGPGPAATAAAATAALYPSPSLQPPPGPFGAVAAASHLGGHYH
# Procedure, shortened: as §1
# [11] = target: ETV5 (Homo sapiens, UniProt P41161 1-510); settings: protein: recombinant; tags: N-terminal GST; dsDNA, one strand shown
# Sequence of ETV5 (P41161 whole entry): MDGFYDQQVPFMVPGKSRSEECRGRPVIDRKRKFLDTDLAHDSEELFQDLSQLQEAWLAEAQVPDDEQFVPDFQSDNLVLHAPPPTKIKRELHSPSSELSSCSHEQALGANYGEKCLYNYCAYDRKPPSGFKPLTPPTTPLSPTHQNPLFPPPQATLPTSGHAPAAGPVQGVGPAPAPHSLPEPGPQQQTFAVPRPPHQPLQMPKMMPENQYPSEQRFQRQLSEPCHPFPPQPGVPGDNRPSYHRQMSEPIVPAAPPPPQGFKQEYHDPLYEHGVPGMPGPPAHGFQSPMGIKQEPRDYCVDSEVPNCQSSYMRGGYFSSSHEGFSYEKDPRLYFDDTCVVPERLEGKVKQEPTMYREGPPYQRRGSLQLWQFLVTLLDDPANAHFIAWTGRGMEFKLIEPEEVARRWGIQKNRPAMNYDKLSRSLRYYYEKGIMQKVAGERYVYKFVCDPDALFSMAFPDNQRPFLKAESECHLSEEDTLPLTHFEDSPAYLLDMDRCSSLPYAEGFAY
# Procedure, shortened: as §1
# [12] = target: HSF1 (Homo sapiens, UniProt Q00613 1-529); settings: protein: recombinant; tags: N-terminal GST; chain copies: 3; dsDNA, one strand shown
# Sequence of HSF1 (Q00613 whole entry): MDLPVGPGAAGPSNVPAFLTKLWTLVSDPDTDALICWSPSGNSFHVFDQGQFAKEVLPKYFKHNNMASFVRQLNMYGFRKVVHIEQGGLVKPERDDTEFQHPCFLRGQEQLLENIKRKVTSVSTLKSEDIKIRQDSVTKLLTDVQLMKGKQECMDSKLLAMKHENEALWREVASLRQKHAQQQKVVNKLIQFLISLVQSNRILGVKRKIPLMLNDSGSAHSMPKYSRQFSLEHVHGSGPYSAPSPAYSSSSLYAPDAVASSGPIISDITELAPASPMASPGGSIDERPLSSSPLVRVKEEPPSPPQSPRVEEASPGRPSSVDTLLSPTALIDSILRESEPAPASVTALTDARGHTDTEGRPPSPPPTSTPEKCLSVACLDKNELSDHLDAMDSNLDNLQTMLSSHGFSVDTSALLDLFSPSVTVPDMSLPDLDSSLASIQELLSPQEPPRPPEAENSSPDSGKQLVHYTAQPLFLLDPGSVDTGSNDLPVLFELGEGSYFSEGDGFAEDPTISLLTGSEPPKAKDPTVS
# Procedure, shortened: as §1
# [13] = target: T8, SPIC (Homo sapiens, UniProt Q8N5J4 1-248); settings: protein: recombinant; tags: N-terminal GST; dsDNA, one strand shown
# T8 sequence: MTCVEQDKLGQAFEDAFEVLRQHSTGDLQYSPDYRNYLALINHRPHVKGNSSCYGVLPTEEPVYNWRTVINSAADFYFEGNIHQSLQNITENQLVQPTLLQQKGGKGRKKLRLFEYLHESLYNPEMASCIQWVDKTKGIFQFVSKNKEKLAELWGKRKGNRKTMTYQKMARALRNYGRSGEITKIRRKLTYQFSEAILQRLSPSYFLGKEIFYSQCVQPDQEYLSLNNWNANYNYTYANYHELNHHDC
# Procedure, shortened: as §1
# [14] = target: ELF4 (Homo sapiens, UniProt Q99607 1-663); settings: protein: recombinant; tags: N-terminal GST; dsDNA, one strand shown
# Sequence of ELF4 (Q99607 whole entry): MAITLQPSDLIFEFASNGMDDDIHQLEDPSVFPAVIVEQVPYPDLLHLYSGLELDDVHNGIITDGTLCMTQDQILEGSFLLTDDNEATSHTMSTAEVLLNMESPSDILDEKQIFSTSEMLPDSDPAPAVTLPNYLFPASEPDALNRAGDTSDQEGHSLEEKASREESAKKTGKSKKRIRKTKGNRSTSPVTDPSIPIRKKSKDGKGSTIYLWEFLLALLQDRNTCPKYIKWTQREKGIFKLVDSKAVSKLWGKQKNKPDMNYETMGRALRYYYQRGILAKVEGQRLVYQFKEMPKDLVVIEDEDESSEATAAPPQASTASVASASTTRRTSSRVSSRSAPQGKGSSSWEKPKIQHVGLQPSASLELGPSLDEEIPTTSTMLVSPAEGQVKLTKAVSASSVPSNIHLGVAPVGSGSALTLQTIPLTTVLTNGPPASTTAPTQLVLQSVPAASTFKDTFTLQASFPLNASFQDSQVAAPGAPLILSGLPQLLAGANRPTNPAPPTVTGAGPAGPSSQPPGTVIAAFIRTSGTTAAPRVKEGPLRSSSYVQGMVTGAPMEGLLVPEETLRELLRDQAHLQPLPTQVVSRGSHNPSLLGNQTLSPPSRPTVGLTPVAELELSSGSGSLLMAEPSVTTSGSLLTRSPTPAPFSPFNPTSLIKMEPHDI
# Procedure, shortened: as §1
# [15] = target: T9, ELK4 (Homo sapiens, UniProt P28324-2 1-405); settings: protein: recombinant; tags: N-terminal GST; dsDNA, one strand shown
# T9 sequence: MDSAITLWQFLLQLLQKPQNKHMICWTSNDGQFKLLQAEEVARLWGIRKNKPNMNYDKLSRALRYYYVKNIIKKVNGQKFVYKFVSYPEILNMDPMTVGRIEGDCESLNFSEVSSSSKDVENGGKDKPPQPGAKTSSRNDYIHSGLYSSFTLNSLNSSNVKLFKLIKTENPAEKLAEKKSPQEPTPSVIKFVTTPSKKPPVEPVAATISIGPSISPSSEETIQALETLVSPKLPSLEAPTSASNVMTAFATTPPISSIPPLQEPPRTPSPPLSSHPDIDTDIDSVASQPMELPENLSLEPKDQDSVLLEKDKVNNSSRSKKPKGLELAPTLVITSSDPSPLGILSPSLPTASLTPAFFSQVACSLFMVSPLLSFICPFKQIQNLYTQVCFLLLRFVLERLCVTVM
# Procedure, shortened: as §1
# [16] = target: T10, ETV2 (Homo sapiens, UniProt O00321 1-342); settings: protein: recombinant; tags: N-terminal GST; dsDNA, one strand shown
# T10 sequence: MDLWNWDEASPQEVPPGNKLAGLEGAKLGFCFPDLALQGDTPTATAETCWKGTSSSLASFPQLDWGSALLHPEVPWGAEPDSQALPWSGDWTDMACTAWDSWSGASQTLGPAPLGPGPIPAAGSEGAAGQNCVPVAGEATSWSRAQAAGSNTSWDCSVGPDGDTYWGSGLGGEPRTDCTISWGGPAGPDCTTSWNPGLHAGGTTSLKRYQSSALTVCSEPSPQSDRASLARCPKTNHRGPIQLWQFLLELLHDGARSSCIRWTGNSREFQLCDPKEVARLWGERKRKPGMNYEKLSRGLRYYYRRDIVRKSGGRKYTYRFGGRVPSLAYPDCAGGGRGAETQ
# Procedure, shortened: as §1
# [17] = target: T11, ELF3 (Homo sapiens, UniProt P78545 1-371); settings: protein: recombinant; tags: N-terminal GST; dsDNA, one strand shown
# T11 sequence: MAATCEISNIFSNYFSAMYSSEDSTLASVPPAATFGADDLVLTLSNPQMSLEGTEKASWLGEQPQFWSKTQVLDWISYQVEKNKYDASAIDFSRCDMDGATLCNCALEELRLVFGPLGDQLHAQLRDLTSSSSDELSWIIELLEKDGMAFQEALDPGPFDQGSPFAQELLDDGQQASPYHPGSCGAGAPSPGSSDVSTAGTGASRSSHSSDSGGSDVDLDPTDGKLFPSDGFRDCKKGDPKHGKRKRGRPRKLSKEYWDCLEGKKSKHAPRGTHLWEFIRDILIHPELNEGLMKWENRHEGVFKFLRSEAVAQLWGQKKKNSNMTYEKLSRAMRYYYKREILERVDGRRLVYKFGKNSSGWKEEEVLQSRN
# Procedure, shortened: as §1
# [18] = target: CRX (Homo sapiens, UniProt O43186 1-299); settings: protein: recombinant; tags: N-terminal GST; dsDNA, one strand shown
# Sequence of CRX (O43186 whole entry): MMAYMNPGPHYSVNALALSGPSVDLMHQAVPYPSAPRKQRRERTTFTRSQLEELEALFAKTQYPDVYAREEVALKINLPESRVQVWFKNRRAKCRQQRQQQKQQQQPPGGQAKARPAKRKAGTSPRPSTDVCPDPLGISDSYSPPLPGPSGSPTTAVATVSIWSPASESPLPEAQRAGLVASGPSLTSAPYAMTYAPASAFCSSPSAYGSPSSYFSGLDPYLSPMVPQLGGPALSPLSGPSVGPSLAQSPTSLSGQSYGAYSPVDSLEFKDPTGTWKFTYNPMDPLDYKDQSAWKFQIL
# Procedure, shortened: as §1
# [19] = target: ETV1 (Homo sapiens, UniProt P50549 1-477); settings: protein: recombinant; tags: N-terminal GST; dsDNA, one strand shown
# Sequence of ETV1 (P50549 whole entry): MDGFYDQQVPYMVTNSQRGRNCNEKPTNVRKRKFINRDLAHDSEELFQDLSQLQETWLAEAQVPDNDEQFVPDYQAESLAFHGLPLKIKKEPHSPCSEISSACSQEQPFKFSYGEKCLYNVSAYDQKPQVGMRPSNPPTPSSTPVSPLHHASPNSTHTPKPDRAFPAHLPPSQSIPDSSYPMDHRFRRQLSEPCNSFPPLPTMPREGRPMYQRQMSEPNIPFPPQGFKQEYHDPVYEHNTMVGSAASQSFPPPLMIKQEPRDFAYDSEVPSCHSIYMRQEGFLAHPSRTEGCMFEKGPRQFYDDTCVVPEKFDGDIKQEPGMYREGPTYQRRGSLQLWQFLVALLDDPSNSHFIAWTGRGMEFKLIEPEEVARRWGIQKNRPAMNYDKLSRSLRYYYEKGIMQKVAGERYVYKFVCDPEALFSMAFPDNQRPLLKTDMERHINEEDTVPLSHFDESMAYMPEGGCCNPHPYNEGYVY
# Procedure, shortened: as §1
sequence,measurement,setting,value
GAACCT,binding signal,[1],"1.09 fold enrichment (6-mer frequency, TF over GST control)"
same,binding signal,[2],"1.27 fold enrichment (6-mer frequency, TF over GST control)"
same,binding signal,[3],"1.06 fold enrichment (6-mer frequency, TF over GST control)"
same,binding signal,[4],"1.09 fold enrichment (6-mer frequency, TF over GST control)"
same,binding signal,[5],"1.13 fold enrichment (6-mer frequency, TF over GST control)"
same,binding signal,[6],"1.15 fold enrichment (6-mer frequency, TF over GST control)"
same,binding signal,[7],"1.11 fold enrichment (6-mer frequency, TF over GST control)"
same,binding signal,[8],"1.14 fold enrichment (6-mer frequency, TF over GST control)"
same,binding signal,[9],"1.18 fold enrichment (6-mer frequency, TF over GST control)"
same,binding signal,[10],"1.03 fold enrichment (6-mer frequency, TF over GST control)"
same,binding signal,[11],"1.1 fold enrichment (6-mer frequency, TF over GST control)"
same,binding signal,[12],"1.45 fold enrichment (6-mer frequency, TF over GST control)"
same,binding signal,[13],"1.09 fold enrichment (6-mer frequency, TF over GST control)"
same,binding signal,[14],"1.17 fold enrichment (6-mer frequency, TF over GST control)"
same,binding signal,[15],"1.07 fold enrichment (6-mer frequency, TF over GST control)"
same,binding signal,[16],"1.25 fold enrichment (6-mer frequency, TF over GST control)"
same,binding signal,[17],"1.15 fold enrichment (6-mer frequency, TF over GST control)"
same,binding signal,[18],"1.06 fold enrichment (6-mer frequency, TF over GST control)"
same,binding signal,[19],"1.05 fold enrichment (6-mer frequency, TF over GST control)"
